In all, about 5,500 compounds went through this assay and about 2,000 (36%) were called active. Inconclusive results (about 18%) are left out. The list shows a part of the results. Unmarked numbers belong to inactive results. Rule as the data show it: active = normalized growth mostly below about 0.91 (no sharp cut-off); inconclusive = no clear call, values can overlap the other calls; inactive = mostly above about 0.92.
Assay: chemical genetic growth profiling, strain panel (AID 1159580);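 also: tested at 20 µM; growth read once vehicle control cultures reached saturation at 30 °C; 1 = growth at the plate median or of vehicle wells; lower values mean less growth of the strain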
Conditions: S. cerevisiae deletion strains, growth OD

CC(C)c1ccc2c(c1O)CC[C@H]1C3=C(CC[C@]21C)C(=O)OC3
normalized growth (locus YJL187C, strain SWE1, active compounds read low): 0.985
normalized growth (locus YJR043C, strain POL32, active compounds read low): 0.865
normalized growth (locus YJR066W, strain TOR1, active compounds read low): 0.898
normalized growth (locus YJR075W, strain HOC1, active compounds read low): 0.866 (active)
normalized growth (locus YKL009W, strain mrt4, active compounds read low): 0.935
normalized growth (locus YKL068W, active compounds read low): 0.946
normalized growth (locus YKL085W, strain MDH1 (second series), active compounds read low): 0.918 (active)
normalized growth (locus YKL085W, strain MDH1, active compounds read low): 0.918 (active)
normalized growth (locus YKL160W, strain elf1, active compounds read low): 0.956
normalized growth (locus YKR001C, strain vps1, active compounds read low): 0.834 (active)
normalized growth (locus YKR026C, strain gcn3, active compounds read low): 0.931
normalized growth (locus YKR091W, strain srl3, active compounds read low): 0.967
normalized growth (locus YLL001W, strain dnm1, active compounds read low): 0.967
normalized growth (locus YLL026W, active compounds read low): 0.962
normalized growth (locus YLL041C, strain sdh2, active compounds read low): 0.97
normalized growth (locus YLR027C, strain aat2, active compounds read low): 0.964
normalized growth (locus YLR039C, strain RIC1, active compounds read low): 0.628 (active)
normalized growth (locus YLR058C, strain SHM2, active compounds read low): 0.911
normalized growth (locus YLR102C, strain apc9, active compounds read low): 0.954
normalized growth (locus YLR113W, strain HOG1, active compounds read low): 0.909
normalized growth (locus YLR221C, strain rsa3, active compounds read low): 0.96
normalized growth (locus YLR258W, strain gsy2, active compounds read low): 0.951
normalized growth (locus YLR262C, strain YPT6 (second series), active compounds read low): 0.816 (active)
normalized growth (locus YLR262C, strain YPT6, active compounds read low): 0.667
normalized growth (locus YLR268W, strain sec22, active compounds read low): 0.923
normalized growth (locus YLR320W, strain mms22, active compounds read low): 0.863 (active)
normalized growth (locus YLR330W, strain CHS5, active compounds read low): 0.638 (active)
normalized growth (locus YLR342W, strain FKS1 (second series), active compounds read low): 0.65 (active)
normalized growth (locus YLR342W, strain FKS1, active compounds read low): 0.987
normalized growth (locus YLR357W, strain rsc2, active compounds read low): 0.991
normalized growth (locus YLR370C, strain arc18, active compounds read low): 0.965
normalized growth (locus YLR384C, strain iki3, active compounds read low): 0.967
normalized growth (locus YLR418C, strain cdc73, active compounds read low): 0.7 (active)
normalized growth (locus YML016C, strain PPZ1, active compounds read low): 0.969
normalized growth (locus YML032C, strain rad52, active compounds read low): 0.912
normalized growth (locus YML120C, strain ndi1, active compounds read low): 0.968
normalized growth (locus YML124C, strain tub3, active compounds read low): 0.988
normalized growth (locus YMR058W, strain fet3, active compounds read low): 0.961
normalized growth (locus YMR078C, strain ctf18, active compounds read low): 0.923
normalized growth (locus YMR125W, strain sto1, active compounds read low): 0.949
normalized growth (locus YMR129W, active compounds read low): 0.96
normalized growth (locus YMR205C, strain PFK2, active compounds read low): 0.88
normalized growth (locus YMR223W, strain ubp8, active compounds read low): 0.91
normalized growth (locus YMR231W, strain pep5, active compounds read low): 0.975
normalized growth (locus YMR263W, strain SAP30, active compounds read low): 0.896
normalized growth (locus YMR307W, strain GAS1, active compounds read low): 0.474 (active)
normalized growth (locus YNL067W, strain RPL9B, active compounds read low): 0.932
normalized growth (locus YNL071W, strain lat1, active compounds read low): 0.853 (active)
normalized growth (locus YNL183C, strain NPR1, active compounds read low): 0.924
normalized growth (locus YNL209W, strain ssb2, active compounds read low): 0.972
normalized growth (locus YNL233W, strain BNI4, active compounds read low): 0.723 (active)
normalized growth (locus YNL248C, strain rpa49, active compounds read low): 0.957
normalized growth (locus YNL250W, strain rad50, active compounds read low): 0.971
normalized growth (locus YNL271C, strain bni1, active compounds read low): 0.992
normalized growth (locus YNL298W, strain CLA4, active compounds read low): 0.957
normalized growth (locus YNL307C, strain MCK1, active compounds read low): 0.536 (active)
normalized growth (locus YNL322C, strain KRE1 (second series), active compounds read low): 0.973
normalized growth (locus YNR049C, strain mso1, active compounds read low): 0.976
normalized growth (locus YNR052C, strain pop2, active compounds read low): 0.953
normalized growth (locus YOL012C, strain htz1): 0.499
normalized growth (locus YOL147C, strain pex11, active compounds read low): 0.933
normalized growth (locus YOR001W, strain rrp6, active compounds read low): 0.985
normalized growth (locus YOR061W, strain CKA2, active compounds read low): 0.964
normalized growth (locus YOR069W, strain VPS5, active compounds read low): 0.944
normalized growth (locus YOR070C, strain gyp1, active compounds read low): 0.956
normalized growth (locus YOR080W, strain dia2, active compounds read low): 0.986
normalized growth (locus YOR083W, strain WHI5, active compounds read low): 0.966
normalized growth (locus YOR106W, strain vam3, active compounds read low): 0.999
normalized growth (locus YOR136W, strain idh2, active compounds read low): 0.929
normalized growth (locus YOR144C, strain elg1, active compounds read low): 0.958
normalized growth (locus YOR184W, strain ser1, active compounds read low): 0.671 (active)
normalized growth (locus YOR231W, strain MKK1, active compounds read low): 0.942
normalized growth (locus YOR265W, strain rbl2, active compounds read low): 0.963
normalized growth (locus YOR270C, strain vph1, active compounds read low): 0.794
normalized growth (locus YOR290C, strain snf2, active compounds read low): 0.909
normalized growth (locus YOR316C, strain cot1, active compounds read low): 0.968
normalized growth (locus YPL051W, strain arl3, active compounds read low): 0.932
normalized growth (locus YPL055C, strain LGE1, active compounds read low): 0.598 (active)
normalized growth (locus YPL078C, strain atp4, active compounds read low): 0.934
normalized growth (locus YPL106C, strain sse1, active compounds read low): 0.965
normalized growth (locus YPL240C, strain hsp82, active compounds read low): 0.971
normalized growth (locus YPL241C, strain CIN2, active compounds read low): 0.911 (active)
normalized growth (locus YPL256C, strain CLN2, active compounds read low): 0.876
normalized growth (locus YPR119W, strain clb2, active compounds read low): 0.951
normalized growth (locus YPR141C, strain kar3, active compounds read low): 0.965
normalized growth (locus YPR163C, strain tif3, active compounds read low): 0.794 (active)
normalized growth (locus YPR167C, strain met16, active compounds read low): 0.947
normalized growth (strain wtn01, active compounds read low): 0.965
